Here are results for 77 compounds from PubChem BioAssay AID504648 (National Center for Advancing Translational Sciences (NCATS), 2011).

Out of some 390,000 compounds screened, about 610 (0.16%) were called active. Not shown: some 4% with an inconclusive outcome. The call rests on the fitted dose curve; in most records, active means well fitted inhibition curve with a large enough effect; inconclusive means small, poorly fitted or top-dose-only effect, or effect the other way, or another doubt; inactive means no such curve, though single readings can be large or run the other way. The entries come from a sample that favours actives as a whole. Where a call stands in place of a potency, no number is given.
Potency means the concentration at half of the fitted maximal effect.

This assay in a line: Nrf2 qHTS screen for inhibitors: counterscreen for cytotoxicity. The conditions noted are these: A549 ARE-Fluc cells, CellTiter-Fluor viability, 18-24 h; series mostly up to 46 µM. In outline: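 A549 ARE-Fluc cells in 5% FBS OPTI-MEM, 5000 cells/well, rested 2 h then exposed to compounds in concentration-response for 18-24 h at 37 °C. Viability by CellTiter-Fluor fluorescence (Ex 405/Em 525) after 30 min; luciferase luminescence (BugLite, 15 min, RT) read afterwards.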
For `O=C(COc1ccccc1)Nc1ccc(N2CCN(C(=O)c3cccs3)CC2)cc1`, the Potency result is “inactive”.

Regarding `CCN1/C(=C/C(=S)Nc2ccccc2)Sc2ccccc21`, the Potency is 16.4 µM (active).

Consider `O=C1C[C@@H](c2ccc3ccccc3c2)N1S(=O)(=O)c1ccccc1[N+](=O)[O-]`, for which the Potency result is “inactive”.

Regarding `CCOc1cc(C2C(C(=O)Nc3ccc(OC)cc3)=C(C)Nc3nc(SC)nn32)ccc1O` (configuration not stated), the Potency result is “inactive”.

For `O=S(=O)(c1cccc(C(F)(F)F)c1)N1CCN(c2nc(-c3cccs3)nc3ccccc23)CC1`, the Potency entry was “inactive”.

In the case of `Cc1ccc(-c2nc3ccccn3c2Nc2ccc(F)cc2)o1`, the Potency entry was “inactive”.

Take `CCc1ccc(NC(=O)Cn2c(=O)n(CCC(=O)NCc3ccc4c(c3)OCO4)c(=O)c3ccccc32)cc1`: the Potency result is “inactive”.

For `CN1CCOc2cc(S(=O)(=O)N3CCN(S(=O)(=O)c4c(F)cccc4F)CC3)cnc21`, the Potency entry was “inactive”.

Consider `C=C1CCN(Cc2ccc(OC)cc2)S(=O)(=O)c2ccccc21`, for which the Potency result is “inactive”.

For `O=C(NCc1nnc(C(=O)Nc2ccc(C(F)(F)F)cc2Cl)o1)c1ccccc1`, the Potency entry is “inactive”.

On to `CN(C)c1ccc(C(=O)NCC(=O)OC(C(=O)Nc2cc(C(F)(F)F)ccc2Cl)c2ccccc2)cc1` (configuration not stated), for which the Potency result was “inactive”.

As for `COc1ccc(C2Nc3ccc(NC(=O)COC(C)=O)cc3C(=O)N2Cc2ccccc2)cc1COc1ccc(NC(C)=O)cc1` (configuration not stated), the Potency result is “inactive”.

Regarding `OC[C@@H]1O[C@H](n2cnc3c(SCc4ccccc4)ncnc32)[C@H](O)[C@H]1O`, the Potency result is “inactive”.

Consider `Cc1ccc(S(=O)(=O)N2CCN(c3nc(-n4cnc5ccccc54)nc4ccccc34)CC2)cc1`, for which the Potency result is “inactive”.

For `COc1ccc(CCn2c3c(c(=O)[nH]c2=S)CN(C(C)C)CN3)cc1OC`, the Potency result is “inactive”.

Take `Cc1cc(NS(=O)(=O)c2ccc3oc(=O)c4ncn(C)c4c3c2)ccc1Br`: the Potency entry is “inactive”.

Regarding `Cc1ccc(S(=O)(=O)NC(C(=O)N2CCOCCOCCOCCOCC2)c2ccccc2)cc1` (configuration not stated), the Potency result was “inactive”.

Take `COc1ccc(C2/C=C\CN(C(=O)c3ccc(C)cc3)C(Cc3ccccc3)C(=O)N2Cc2ccc(F)cc2)cc1` (configuration not stated): the Potency entry was “inactive”.

In the case of `O=C(O)C1CC=CC2CCN(C3CCCCC3)C(=O)C21` (configuration not stated), the Potency result is “inactive”.

Take `Cc1cc(C)c(NC(=O)Cn2c(SCC(=O)NCc3ccccc3)nc3ccccc32)c(C)c1`: the Potency result is “inactive”.

As to `C/C=C/c1ccc(OCCOc2ccc(C=O)cc2OC)c(OC)c1`, the Potency entry was “inactive”.

As to `Cc1ccc(OCCSc2nc(-c3cccs3)nc3cc(=O)[nH]n23)cc1Cl`, the Potency entry is “inactive”.

Take `O=C(Nc1nc2ccc([N+](=O)[O-])cc2s1)c1ccc(S(=O)(=O)N2CCCc3ccccc32)cc1`: the Potency is 9.2 µM (active).

`CCCN1CCC(=O)N(C(CSc2ccc(C)cc2)Cc2ccccc2)CC1` (configuration not stated): the Potency entry is “inactive”.

On to `COc1ccc(C2=Nn3c(nnc3-c3ccccc3O)SC2)cc1`, for which the Potency entry was “inactive”.

In the case of `C/C(=N\NC(=O)Cc1ccc(Cl)cc1)c1ccccn1`, the Potency is 2.31 µM (active).

As for `CCOC(=O)c1c(C)[nH]c2c1-c1ccccc1C(=O)C2=O`, the Potency is 23.1 µM (active).

As to `CCCN1CCC(=O)N(C(CSc2ccc(OC)cc2)Cc2ccccc2)CC1` (configuration not stated), the Potency entry is “inactive”.

Turning to `COc1cc(C(CCN2CCN(c3ccccc3)CC2)c2c(OC)cc(OC)c3ccc(=O)oc23)cc(OC)c1OC` (configuration not stated), the Potency entry is “inactive”.

Regarding `O=C(NC(c1ccco1)c1cc(Cl)c2cccnc2c1O)c1ccccc1` (configuration not stated), the Potency entry is “inactive”.

Regarding `CC(=O)Nc1cc(C(=O)NCc2ccc(F)cc2)ccc1Sc1ccc(F)cc1`, the Potency result was “inactive”.

In the case of `CCC(C)Nc1oc(-c2ccc(COc3ccc(Cl)cc3)o2)nc1C#N` (configuration not stated), the Potency result is “inactive”.

Turning to `COC(=O)c1ccccc1NC(=O)c1ccc(C#N)cc1`, the Potency result is “inactive”.

Consider `Cc1ccc(C)c(CN2C(=O)c3ccccc3S(=O)c3ccc(C(=O)N4CCOCC4)cc32)c1` (configuration not stated), for which the Potency entry was “inactive”.

With `COc1cc(OC)c2c(c1C(CCN1CCCCC1)c1ccc(N(C)C)cc1)OC(=O)CC2c1ccc(N(C)C)cc1` (configuration not stated), the Potency entry was “inactive”.

For `Oc1ccc(Cl)cc1C1C=C(c2ccc3c(c2)OCO3)NC(c2ccc(F)c(Br)c2)N1` (configuration not stated), the Potency result was “inactive”.

Turning to `CC(=O)NC(c1cccs1)c1cc(Cl)c2cccnc2c1O` (configuration not stated), the Potency result is “inactive”.

For `O=C(Nc1ncc([N+](=O)[O-])s1)C1COc2ccccc2O1` (configuration not stated), the Potency was 20.6 µM (active).

Turning to `CNC(=O)c1ccsc1NC(=O)c1ccc(S(=O)(=O)N2CCc3ccccc32)cc1`, the Potency entry is “inactive”.

As to `O=C(NCC1CC1)C1(C(F)(F)F)C/C(=C\CCO)CCCO1` (configuration not stated), the Potency entry was “inactive”.

Turning to `CC(=O)OCC(NC(=O)C(Cc1ccccc1)NC(=O)OC(C)(C)C)C1OC(n2ccc(=O)[nH]c2=O)C(OC(C)=O)C1OC(C)=O` (configuration not stated), the Potency result was “inactive”.

For the compound `CCOc1ccc(Br)cc1S(=O)(=O)Nc1cccc(S(=O)(=O)N(CC)CC)c1`, the Potency entry was “inactive”.

Turning to `N#Cc1ccc(OC2=NS(=O)(=O)c3ccccc32)cc1`, the Potency result was “inactive”.

Consider `Cc1ccc(CN2CCCn3nc(C(=O)NCc4ccccc4Cl)cc3C2=O)cc1`, for which the Potency entry is “inactive”.

On to `CN(C)Cc1cn(-c2ccccc2)nc1-c1ccccc1`, for which the Potency entry was “inactive”.

For the compound `Cc1ccc(S(=O)(=O)NC(N)=NCCC[C@@H](NC(=O)CNC(=O)c2ccccc2)C(=O)Nc2cc(C(F)(F)F)ccc2Cl)cc1`, the Potency result was “inactive”.

As to `Cc1cc(C)cc(NC(=O)CCS(=O)(=O)c2cc3c4c(c2)CCN4C(=O)CC3)c1`, the Potency result was “inactive”.

As for `O=C1CN(Cc2ccccc2)S(=O)(=O)c2ccccc21`, the Potency result was “inactive”.

Consider `Cc1ccc(C(=O)Nc2nc(-c3ccccc3)ns2)cc1`, for which the Potency entry is “inactive”.

As to `COc1ccc(C2Nc3cccc(OC)c3C(=O)N2Cc2ccccc2)cc1COc1ccc(NC(C)=O)cc1` (configuration not stated), the Potency entry is “inactive”.

As for `CCOc1ccccc1NC(=O)CN1CCCN(Cc2cccc(Cl)c2)S1(=O)=O`, the Potency result is “inactive”.

For the compound `COc1ccc(C2Nc3ccccc3C(=O)N2Cc2ccccc2)cc1COc1ccc(C(N)=O)cc1` (configuration not stated), the Potency result is “inactive”.

In the case of `Oc1ccc(Br)cc1C1C=C(c2ccc3c(c2)OCO3)NC(c2ccc(Cl)cc2)N1` (configuration not stated), the Potency entry was “inactive”.

For the compound `CCN1/C(=C\c2ccc3ccccc3[n+]2CC)Sc2cc(C)ccc21`, the Potency is 23.1 µM (active).

As for `O=C(NCc1ccccn1)[C@]1(C(F)(F)F)C[C@H](CCc2ccccc2)CCCO1`, the Potency entry was “inactive”.

With `CC(=O)Nc1ccc(S(=O)(=O)N2N=NC3C2C2CC4C3(CN(C(=O)OC(C)(C)C)S4(=O)=O)O2)cc1` (configuration not stated), the Potency entry was “inactive”.

`CC(=O)c1ccc(NC(=O)CSc2c(C(C)C)cnc3c2c(=O)n(C)c(=O)n3C)cc1`: the Potency result is “inactive”.

Consider `COc1ccc(C2/C=C\CN(Cc3ccco3)C(C)C(=O)N2Cc2ccc(F)cc2)cc1` (configuration not stated), for which the Potency entry is “inactive”.

For `Cc1ccc(-c2nc(SCc3ccc(Br)cc3)n3[nH]c(=O)cc3n2)cc1`, the Potency entry was “inactive”.

In the case of `Cc1ccc(OCCn2c(CNc3ccccc3C)nc3ccccc32)cc1`, the Potency result was “inactive”.

Turning to `COC(=O)C(CC(C)C)NS(=O)(=O)c1cc(Br)ccc1Br` (configuration not stated), the Potency entry is “inactive”.

On to `CCCS(=O)(=O)N1CCC(n2c(C(F)(F)F)nc3cccnc32)CC1`, for which the Potency entry is “inactive”.

As to `COc1cc(NC(=O)c2[nH]cnc2C(N)=O)cc(C(=O)Nc2cccc(C(F)(F)F)c2)c1`, the Potency was 20.6 µM (active).

`COC(=O)c1ccccc1S(=O)(=O)Nc1ccc(OC)cc1`: the Potency entry is “inactive”.

In the case of `CCc1cccc(NC(=O)c2cnc(N3CCOCC3)c3ccccc23)c1`, the Potency result is “inactive”.

With `O=C(Nc1cccc2cccnc12)C(F)(F)F`, the Potency entry is “inactive”.

As to `CCOc1ccc(NC(=O)c2c(NCc3cccc(OC)c3OC)sc3c2CCC3)cc1`, the Potency result is “inactive”.

As for `O=S1(=O)N=C(Oc2cccc(Br)c2)c2ccccc21`, the Potency entry was “inactive”.

For the compound `O=c1ccc2c(-c3ccccc3S(=O)(=O)O)c3ccc(O)c(O)c3oc-2c1O`, the Potency was 13 µM (active).

Consider `COc1ccc(N2CCN(S(=O)(=O)c3ccc4c(c3)CC(=O)N4)CC2)cc1`, for which the activity change, negative = cytotoxicity was -0.133% [at 92.2 µM] (inactive).

For the compound `O=S(=O)(c1ccc2c(c1)OCCO2)N1CCN(S(=O)(=O)c2cc(F)ccc2F)CC1`, the Potency entry is “inactive”.

On to `COc1ccc(C2Nc3ccccc3C(=O)N2Cc2ccc(CNC(=O)CO)cc2)cc1COc1ccc(NC(C)=O)cc1` (configuration not stated), for which the Potency entry was “inactive”.

For the compound `CC1(C)CCc2cc(S(=O)(=O)N3CCN(c4nc(-c5cccs5)nc5ccccc45)CC3)ccc2O1`, the Potency entry is “inactive”.

Turning to `Cn1nnnc1Sc1ncnc2scc(-c3ccccc3[N+](=O)[O-])c12`, the Potency entry was “inactive”.

On to `C=C1CCN(C(CC(C)C)C(=O)NCc2cc(OC)c(OC)c(OC)c2)S(=O)(=O)c2ccccc21` (configuration not stated), for which the Potency entry is “inactive”.

As to `COc1ccc(CN(Cc2ccccc2)C(=O)c2ccc(O)cc2)cc1COc1ccc(NC(C)=O)cc1`, the Potency result was “inactive”.

As for `Cc1c(Cl)cccc1-c1ccc(CNCCCSc2nnnn2C)o1`, the Potency result is “inactive”.
